# Measured values: ChEMBL document CHEMBL3988442, “University of Dundee, Small-Polar-MMV Screening Library” (2021)
# Among all 48,000 compounds or so, about 13,000 (27%) showed an effect of 50% or more. This is one part of the list.
# Test system: Wolbachia pipientis
# Experiment: Anti-Wolbachia Cell-Based Screen
# Format: functional
# Parameters: scale not given: in the data most compounds retested in dose-response had high values
# Settings: 5 µM
row,SMILES,Percent Effect
1,O=C(CCn1c(=O)oc2ccccc21)NCC(O)c1ccccc1 (centres undefined),124.9%
2,Cn1ccnc1C(=O)N[C@@H]1CN(CC2CCOCC2)[C@@H]2CCCO[C@@H]21.O=C(O)C(F)(F)F,97.93%
3,CCN1CCC(CC(=O)N2CCn3cccc3C2c2cccnc2)CC1 (centres undefined),-1.172%
4,N#Cc1ccc(CN(CC(N)=O)C2CCCC2)cc1,-1.161%
5,O=S1(=O)CCC(S(=O)(=O)c2cccc(S(=O)(=O)N3CCOCC3)c2)C1 (centres undefined),94.82%
6,CCc1nccc(CN2CCCC(CNC(=O)c3ccccn3)C2)n1 (centres undefined),-4.435%
7,CC(NC(=O)CCN1CCOC1=O)(c1ccccc1)c1ccccc1,8.215%
8,O=C(O)C(F)(F)F.O=C(c1cccnc1)N1CCOC2(COCCN(c3cncnc3)C2)C1 (centres undefined),-2.912%
9,COc1c(C2CCCN2C(=O)c2ccnn2C)c(C)nn1C (centres undefined),-14.45%
10,CNc1nc(CNC(=O)Nc2ccc(OC(C)C)cc2C)cs1,3.504%
11,CCOCc1cnc2n1CCN(C(=O)c1cccc3c1OCCO3)C2C (centres undefined),83.71%
12,CCOc1ncccc1C(=O)NCC(O)c1ccc(F)c(F)c1 (centres undefined),-43.97%
13,Cn1ccnc1C1CCN(S(=O)(=O)c2ccc3[nH]c(=O)[nH]c3c2)CC1,-2.986%
14,O=C1NCCCCC1NS(=O)(=O)N1CCCCC1 (centres undefined),30.79%
15,Cn1ncnc1NCc1ccccc1Cl,98%
16,CCC[C@H]1CN(Cc2ccc(N(C)C)nc2)C[C@@H]1NC(=O)CSC,-2.183%
17,CC(C)C(CNC(=O)Nc1cn[nH]c1)N1CCOCC1 (centres undefined),97.51%
18,CC(C)CCOc1ccc(C(C)NC(=O)Cn2cccnc2=O)cc1 (centres undefined),-2.548%
19,Cc1cnn(CC2CN(CC(=O)N(C)Cc3ccsc3)CCO2)c1 (centres undefined),117%
20,O=C(O)C(F)(F)F.O=S(=O)(C1CC1)N1CCCn2cnc(COc3cccnc3)c2C1,121.6%
21,CCc1nc(CCNc2ncccn2)sc1C,-26.63%
22,O=C(O)C(F)(F)F.O=C1CC2(CNCCN(C(=O)Nc3ccccc3)C2)CN1 (centres undefined),-25.05%
23,Cc1nccn1CC1CCCN1S(=O)(=O)Cc1ccccc1 (centres undefined),-11.24%
24,Cc1cc(C(=O)N2CCC(O)(Cn3ccc4ccncc43)CC2)on1,111.8%
25,Cc1ccc(-n2nnc(C(=O)Nc3cc(C)nn3C)c2C2CC2)cc1,-15.14%
26,COc1c(NC(=O)N(C)CCOc2ccc(F)cc2)c(C)nn1C,-9.317%
27,Cc1ccc(C)c(-n2ncc(NC(=O)NC3(C)CCOC3)c2C)c1 (centres undefined),6.274%
28,Cc1ccc(N2C[C@H](C)[C@]3(CCN(c4cccnc4)C3=O)C2)nn1.O=C(O)C(F)(F)F.O=C(O)C(F)(F)F,82.56%
29,COCCN1C[C@H]2CCN(c3ncccn3)CC[C@H]2S1(=O)=O,-6.135%
